From the OligoGym collection come the findings set out here.

Among the targets are GATA4; GEMIN6; GCKR; GH2; GLRA3; GLIS2; GLP1R; GNAQ.
Holding throughout (test): pooled miR-30 sensor sort-seq; sequence = guide strand
What all share (conditions): shRNA
Note: reference of the scale not given here.

With TTGATGGGACGCATCTCCTCGC, the sensor-assay potency score (higher = more potent) in the assay with GATA4 is -0.611.

Turning to TTCCGCATTGCAAGAGGCCTGG, in the assay with GATA4, the sensor-assay potency score (higher = more potent) was -0.334.

Regarding TCAAACATATCGAGATTGGGGT, the sensor-assay potency score (higher = more potent) with GATA4 turned out to be 0.14.

Consider TTCAATAAGATCCTGAACACGC, for which the sensor-assay potency score (higher = more potent) with GEMIN6 was found to be 0.147.

As to TGACGGGAGACGCATAGCCTTG, in the assay with GATA4, the sensor-assay potency score (higher = more potent) was -1.75.

In the assay with GEMIN6, TAATCTTGCCATTCTAAGGGGC came in with a sensor-assay potency score (higher = more potent) of 0.00534.

Take TTCTGGTTAAACATGTCACTGT: the sensor-assay potency score (higher = more potent) with GCKR turned out to be 0.368.

For ATAGGTGTCATATGCCAGCTGG, the sensor-assay potency score (higher = more potent) with GH2 is -0.725.

Regarding TTCTTCAAACTCCTGATAGGTG, the sensor-assay potency score (higher = more potent) with GH2 is -0.633.

As for TTGCTTGTAGACATGGTCCCAT, the sensor-assay potency score (higher = more potent) with GLRA3 was found to be 0.533.

Regarding TTGCATGTGACATTAACTGGAG, the sensor-assay potency score (higher = more potent) with GLRA3 was -0.491.

For TATTGTTATAGTCATTAGCTTA, the sensor-assay potency score (higher = more potent) in the assay with GLIS2 was -0.656.

TTTTTTTAAAACTCTATGCTAA: the sensor-assay potency score (higher = more potent) with GLIS2 was -0.424.

With ATAGTCATTAGCTTATCTCTTT, the sensor-assay potency score (higher = more potent) with GLIS2 was -0.353.

On to TTGATGTCTGTCTTGCACATGA, for which, in the assay with GLP1R, the sensor-assay potency score (higher = more potent) was -0.0737.

With TAACATATAAACACATTGGCAG, the sensor-assay potency score (higher = more potent) in the assay with GLRA3 is -0.00869.

Regarding TTGATGAAGACGGACAATGCTC, the sensor-assay potency score (higher = more potent) with GLP1R was -0.64.

In the case of TTCTTCTTTCAACAGAAACTGG, in the assay with GLRA3, the sensor-assay potency score (higher = more potent) was -0.833.

Consider TTATATCCTATTATTTTCCTTG, for which the sensor-assay potency score (higher = more potent) in the assay with GLP1R was -0.237.

As for TATACATGTTTGTACATCCATG, the sensor-assay potency score (higher = more potent) with GLRA3 is -1.26.

The sequence TTATTCTTTCTCTTTCGTCGAA gave a sensor-assay potency score (higher = more potent) with GLRA3 of 0.181.

As for TAAAACTCTATGCTAACAGCAA, the sensor-assay potency score (higher = more potent) in the assay with GLIS2 was -0.574.

In the case of TAGCTTTGACATATGAAACTTT, the sensor-assay potency score (higher = more potent) in the assay with GLRA3 was -0.212.

For TTGGAGTTCCTGGTCCAGCAGC, the sensor-assay potency score (higher = more potent) in the assay with GLP1R was -1.12.

Sequence TTGTATGGGATCTTGAGTGTGT had a sensor-assay potency score (higher = more potent) with GNAQ of 0.798.

With TGACTTTGCATAGCTAACCAAA, in the assay with GLRA3, the sensor-assay potency score (higher = more potent) was -1.29.

In the case of TGGATGAGCATCTTGTACCTGG, the sensor-assay potency score (higher = more potent) with GLIS2 is -0.352.

As to TAGTCATTAGCTTATCTCTTTT, in the assay with GLIS2, the sensor-assay potency score (higher = more potent) was -1.29.

Regarding TTTATAAACTTCCTCTCCCATG, the sensor-assay potency score (higher = more potent) in the assay with GLIS2 was -1.13.

In the case of TATTCTTTCTCTTTCGTCGAAA, the sensor-assay potency score (higher = more potent) with GLRA3 is -0.712.
